About 3,700 (7%) of roughly 53,000 sequences were called active. Shown is part of a subset that was picked to be rich in actives. A number with no mark means an inactive call.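 Rule for the calls: active = gene knockdowns whose robust z-score for IL-1 alpha signal is at least 2 or at most -2, so actives lie on both sides; inactive = the rest.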
Test: Components of the Cytosolic LPS Sensing Pathway: Gene Identification via Genome-wide siRNA Screen;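 note: robust z of the log signal after scaling to non-targeting control siRNA wells of the plate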
Conditions: RAW264.7 macrophages, IL-1a HTRF, actives lie on both sides, screened at 100 nM (by protocol), cells primed 5 h with Pam3CSK4 first
In short: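 Three distinct siRNAs per gene were tested singly at 100 nM in RAW264.7 macrophages. Following Pam3CSK4 priming and 24 hour LipidA transfection, IL-1a secretion was read by HTRF.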

Question: Which z-score does the source give for CCAAAGAAGGUGAGAUUUGTT against Clstn1 here?
Answer: -0.161

Question: For CGCCCAAAUUGACUAUUUGTT against Fam214b, which z-score is on record?
Answer: 0.351

Question: For CCUGGUCAAUCGAUUCAUATT against 5330416C01Rik, which z-score is on record?
Answer: -0.12

Question: Which z-score does the source give for CCCAUUCUGUAUAUAGUGCTT against Adam6a here?
Answer: -0.0363

Question: With GCAACAAUAAAUCGUACAGTT against Nupr1 as the sequence, how does the z-score read?
Answer: 0.246

Question: For CCAAGAAAUUGCACUGGGATT against A130050O07Rik, which z-score is on record?
Answer: 0.781

Question: With GGACUUUGUGAUCUUUCCATT against Pias2 as the sequence, how does the z-score read?
Answer: -0.57

Question: Which z-score does the source give for CCUUGAAAAGUCUAAACGUTT against Tmod2 here?
Answer: 0.375

Question: Which z-score does the source give for CCACCUAUCAGGAUUCAACTT against Sf3b6 here?
Answer: -3.37 (active)

Question: For GGAGACGGAGCUGUUAGAUTT against Plcb1, which z-score is on record?
Answer: -0.104

Question: Which z-score does the source give for GGCUAUACCCUGAAAUAUUTT against Slitrk4 here?
Answer: -0.00892

Question: Which z-score does the source give for GGCCUUUGGUACAUGUAGUTT against Olfr692 here?
Answer: 0.557

Question: For GGUGUUAGCGAAAUGCUCATT against Prl7b1, which z-score is on record?
Answer: -0.875

Question: With GGCUGUAUCCUGACAGCAATT against Olfr231 as the sequence, how does the z-score read?
Answer: 0.213

Question: For GGAAAGCAUGAGUUAAUAATT against Slain2, which z-score is on record?
Answer: 1.38

Question: Which z-score does the source give for GCAUGAAUUGUGGAAGAGATT against Csnk1a1 here?
Answer: 2.71 (active)

Question: For CGAUAAAAGAGAGAUGAUUTT against Rap1gds1, which z-score is on record?
Answer: 0.699

Question: With GGAUAUCACAUAGCAUCGGTT against 1700025G04Rik as the sequence, how does the z-score read?
Answer: -0.742

Question: For GGAAACUUUUACUUCACAGTT against P3h1, which z-score is on record?
Answer: -0.322

Question: Which z-score does the source give for GGAAUUCUCUCAGCAGAAGTT against 1110038F14Rik here?
Answer: -2.17 (active)

Question: For GGAAAAGCUUUUGUUCCCATT against Tfb1m, which z-score is on record?
Answer: 2.58 (active)

Question: With GGACUUCUUACUGGAAUCATT against Slc5a12 as the sequence, how does the z-score read?
Answer: 0.944

Question: For UGUGGUCUUAGAAUCUAGCTT against Tdpoz3, which z-score is on record?
Answer: 4.49 (active)

Question: With CCACCUAUUACAUGAUCUUTT against Rnf32 as the sequence, how does the z-score read?
Answer: -0.23

Question: For GGUGAAUGUAGUGUUAAAATT against Cyrib, which z-score is on record?
Answer: -0.204

Question: Which z-score does the source give for GGGCUUUGUUUCCAAGUUGTT against Muc15 here?
Answer: -0.285

Question: Which z-score does the source give for GCCUGAAUCCGCCACAUUGTT against Cx3cl1 here?
Answer: 1.6

Question: For GGUAACAUCUAUAUAUCACTT against Rb1, which z-score is on record?
Answer: 1.56

Question: With GGCCUGGAGGACUUUAUAATT against Cyp2a4 as the sequence, how does the z-score read?
Answer: -1.13

Question: For GCAUUUUCUAGAUGGAAGCTT against Hao1, which z-score is on record?
Answer: 0.748

Question: Which z-score does the source give for GCUCGUUCUUCGACAUCUUTT against Stard3 here?
Answer: -0.946

Question: Which z-score does the source give for GCCUUGACGAUAGAUUAUUTT against Irf2 here?
Answer: 1.36

Question: For CCUAUCUUUUCCCUACAUGTT against Cyp4a31, which z-score is on record?
Answer: 2.01 (active)

Question: With GGCUUUUGAGAUUGCUAAATT against Mfap3l as the sequence, how does the z-score read?
Answer: -0.491

Question: With CGGACUCAGUCAUCAUUGCTT against Atf7 as the sequence, how does the z-score read?
Answer: -1.46

Question: With CAAGUACAAGCAGUUGACCTT against BC061237 as the sequence, how does the z-score read?
Answer: -0.0958

Question: With GGGUCCAUGAACUCAAGAUTT against Rrnad1 as the sequence, how does the z-score read?
Answer: 0.473

Question: For GGCAUUCGAAGGGACAGAUTT against Arg2, which z-score is on record?
Answer: -2.06 (active)

Question: Which z-score does the source give for GGGUAACUGGUUUGUAUGATT against Gm4814 here?
Answer: 1.34

Question: For CCUCUAUGUGAGAUUUGAGTT against Mamdc2, which z-score is on record?
Answer: -0.917

Question: Which z-score does the source give for UAACAGACCAGUAAAGGCCTT against Klra21 here?
Answer: 0.322

Question: For CGUGAACGUAGAGUUUUCUTT against Fcrl5, which z-score is on record?
Answer: 3.59 (active)

Question: For GGACGACAGGAACUGGCAATT against Fbxo9, which z-score is on record?
Answer: 0.615

Question: For GGAUGAAGAACUGAAAUCUTT against Unc13b, which z-score is on record?
Answer: 0.167

Question: For ACCUGUGAUGGUGGAGACUTT against AF067061, which z-score is on record?
Answer: 0.577

Question: Which z-score does the source give for GGAAAAAAAAGUCUUCCUATT against Ttll6 here?
Answer: -0.0777

Question: For GGAUGACAUGUCAUCAAAGTT against Vmn1r89, which z-score is on record?
Answer: -1.38

Question: For CGGUUUUGUCAAAGCCCUGTT against Junb, which z-score is on record?
Answer: 0.322

Question: With GGACAACCGAAGUUUUAAUTT against E130308A19Rik as the sequence, how does the z-score read?
Answer: 0.0435

Question: For CCAGGCAGCUAAACUGUGUTT against Tex11, which z-score is on record?
Answer: -0.11

Question: Which z-score does the source give for GGUAGCUAAGAAGUUUAUUTT against Dck here?
Answer: 1.55

Question: For GGUUGAUCGUGUCAUGUAGTT against Poc1b, which z-score is on record?
Answer: 0.0595

Question: For GGCUGGUACUCCAUUUUAGTT against Neil2, which z-score is on record?
Answer: 0.0451

Question: For GGCAGAGAAAAGGACCUUUTT against Mcts2, which z-score is on record?
Answer: -1.32

Question: For “GGCGACAAGCAACUUAUAATT against Mgat4c”, which z-score is on record?
Answer: 3.25 (active)

Question: With GGAGAGAACUGAUGAAUCCTT against Sdhaf2 as the sequence, how does the z-score read?
Answer: -0.26

Question: Which z-score does the source give for GGUAAGCUCCAAUUAUGCCTT against Ubr3 here?
Answer: 0.0463

Question: For GGAAUUCACAGAUACCGUGTT against Guca1a, which z-score is on record?
Answer: 0.93

Question: For GGAACCUGAAAAUGUAUGUTT against Cxcl10, which z-score is on record?
Answer: 0.988

Question: For GGCUAUGGAAAAAGAUAUGTT against Il21r, which z-score is on record?
Answer: -1.02

Question: For GGCCACUUGCCUAUUGUGATT against Anxa6, which z-score is on record?
Answer: -0.343

Question: With GGAUGUUUGGACAAUCUAUTT against Itga4 as the sequence, how does the z-score read?
Answer: 0.634

Question: Which z-score does the source give for GGCUGUUGAACAGGUUAUCTT against Mis12 here?
Answer: 0.645

Question: For GCCAGUCAUUAUAGUUAACTT against Slc47a1, which z-score is on record?
Answer: 1.57

Question: With GCAAUGGUUCAGUAUGUACTT against Tpgs2 as the sequence, how does the z-score read?
Answer: -2.01 (active)

Question: Which z-score does the source give for CCUGUUUAAACUCUGCGGATT against Vit here?
Answer: 0.678

Question: With GCUGGUCAAGGGUCUAGAGTT against Saa3 as the sequence, how does the z-score read?
Answer: -2.05 (active)

Question: Which z-score does the source give for GGAAGGAAGCUAAAAAACGTT against Gnl3 here?
Answer: 2.24 (active)

Question: Which z-score does the source give for GGGAAAAAUGGACUAGCAUTT against Ahctf1 here?
Answer: 0.888

Question: Which z-score does the source give for GGUAUCAGAGCUGUGUUCUTT against Cpped1 here?
Answer: -1.48

Question: Which z-score does the source give for CGUGGAAAUGUCUUAAAUCTT against Folh1 here?
Answer: 0.412

Question: With GCCUUAUUACUGACCUUUUTT against Smarcd2 as the sequence, how does the z-score read?
Answer: 1.77

Question: With GCUGCUACGUGUUCAAGGUTT against Ctss as the sequence, how does the z-score read?
Answer: 0.00488

Question: Which z-score does the source give for GGUCGAUUUGUCCUUGUGCTT against Rassf7 here?
Answer: -2.04 (active)

Question: With GGAGCAAUUAAAGGUGUCATT against Fpr-rs3 as the sequence, how does the z-score read?
Answer: -0.159

Question: For GGAUCUCGGGAAAAAGUUGTT against Spesp1, which z-score is on record?
Answer: 0.185

Question: For GCAGGUUGCUAUGCAUAUGTT against 9930038B18Rik, which z-score is on record?
Answer: 0.722

Question: Which z-score does the source give for GGCUGUCCAACAAGCAGAGTT against Plekhm3 here?
Answer: 0.163

Question: Which z-score does the source give for GGAAGAAGCAGCAAGAAGATT against Ttc39b here?
Answer: -2.16 (active)

Question: With GGAGGAGAUGAUGAAUUUUTT against Etf1 as the sequence, how does the z-score read?
Answer: 0.965

Question: Which z-score does the source give for CGGUAGAGUCAGCAUUUGATT against Sez6 here?
Answer: -0.231

Question: With GGUGAAGCUCACCAACAAUTT against Tbx20 as the sequence, how does the z-score read?
Answer: 0.301

Question: For GGGAAAAAGGAGAACUUCUTT against Cfap161, which z-score is on record?
Answer: -1.12

Question: With GGAAAACAUUAAGAAGGGCTT against Ccn2 as the sequence, how does the z-score read?
Answer: 3.41 (active)

Question: For GGAACAAAUUCUGGAGUUGTT against Zfp287, which z-score is on record?
Answer: 0.791

Question: Which z-score does the source give for CGCGCAGAUGCACCAGAUUTT against 2610028H24Rik here?
Answer: 1.12

Question: With GGUGUUUUUGUCCAGGUCATT against Kcnk3 as the sequence, how does the z-score read?
Answer: -0.618

Question: With GGCAUCUAGGAGAACCUCATT against Insig2 as the sequence, how does the z-score read?
Answer: -1.01

Question: With GGAGCACAGUCUCAUGAAUTT against A130014H13Rik as the sequence, how does the z-score read?
Answer: -1.44

Question: With GGUGAUCUUAGAUUUGAUUTT against Qsox2 as the sequence, how does the z-score read?
Answer: -0.401

Question: With GGUGCCAACCUCAAUUCAUTT against Hnf4a as the sequence, how does the z-score read?
Answer: 1.9

Question: With CGCAGAGAGUAGAAAAUUGTT against Pdia5 as the sequence, how does the z-score read?
Answer: -0.428

Question: For GGCUUACACAAAAAUCUGUTT against Camk2d, which z-score is on record?
Answer: -0.36

Question: With GGUGGAUAUUGAUAUCAAGTT against Fga as the sequence, how does the z-score read?
Answer: 3.31 (active)

Question: Which z-score does the source give for GGUUCAUCUGUACAAAAUCTT against Zfp110 here?
Answer: 0.708

Question: Which z-score does the source give for GCCACCAAGUACUUUGGUUTT against Vmn1r76 here?
Answer: 1.34

Question: With GCACUUACCGGAUCCAUUGTT against Clk4 as the sequence, how does the z-score read?
Answer: -0.793

Question: Which z-score does the source give for GGAAAUAUUUUCUCAGCAATT against Pcdhga1 here?
Answer: 1.52

Question: For GGACUUUCGUGAGAGAUUUTT against Fpr2, which z-score is on record?
Answer: 1.16

Question: For GGAAACCAAAGAUAAACUCTT against Ccdc186, which z-score is on record?
Answer: 0.726

Question: With GGAAGAGGGCAAAAAUGGCTT against Sgms2 as the sequence, how does the z-score read?
Answer: -0.441

Question: With GGCUGUCUUGUCCAAAUGUTT against Olfr1357 as the sequence, how does the z-score read?
Answer: -2.9 (active)

Question: With CCAAUCACCAGAGACUAACTT against Slain1 as the sequence, how does the z-score read?
Answer: 2.81 (active)

Question: Which z-score does the source give for GGAAUUCCGAAUAUUCCAGTT against Tsen2 here?
Answer: 1.51

Question: For GGCUUUAAAGAAUGAUUCATT against Cfap97, which z-score is on record?
Answer: 0.197

Question: For GGUCACAGCAAGUUAAUAATT against Ranbp9, which z-score is on record?
Answer: -2.1 (active)

Question: Which z-score does the source give for GGCUUUGAGAUAUGAACAGTT against Arrdc2 here?
Answer: 2.53 (active)

Question: With CCCUAACAUACUGGAGCUATT against Erfe as the sequence, how does the z-score read?
Answer: 3.56 (active)

Source: PubChem BioAssay AID1508600 (Functional Genomics Laboratory (NCATS/FGL), 2020)
